# Assay outcomes deposited in PubChem by National Center for Advancing Translational Sciences (NCATS).
# Vif-APOBEC3F blk: inhibitors of Vif-A3F interaction. HeLa A3F-eYFP + Vif (tagged APOBEC3F with the HIV-1 protein that degrades it), YFP fluorescence increase. Potency, µM (doses to about 46.1 µM), without a hit: top-dose activity, negative = active. 390,000 tested, 0.2% active. AID 602313; further: potency means the concentration at half of the fitted maximal effect; % of control where 0% means no effect; nearly all actives have a fitted effect of over 65% in size
#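 HeLa cells stably expressing A3F-eYFP plus Vif, plated and incubated overnight at 37 deg C, then exposed to compounds overnight at 37 deg C. Blocked degradation read as raised yellow fluorescence (Ex 488/Em 500-530).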
# PTAP TSG101 blk: blocks PTAP/TSG101 interaction to inhibit HIV-1 budding | Fluorescence polarization, FITC-PTAP peptide / Tsg101 binding | 340,000 tested, under 10 active | Potency, µM (top dose mostly 115 µM), without a hit: at the highest dose activity change, negative = inhibition, usual class: inhibitors; active means well fitted inhibition curve with a large enough effect in the main read-out, with a control signal flat, not every such curve was filed as active; inconclusive means small, poorly fitted or top-dose-only effect, or effect the other way, or a change in a side signal; inactive means no such curve, though single readings can be large or run the other way; further: potency means the concentration at half of the fitted maximal effect; % of control where 0% means no effect
# Target sequence (Q99816 whole entry, looked up): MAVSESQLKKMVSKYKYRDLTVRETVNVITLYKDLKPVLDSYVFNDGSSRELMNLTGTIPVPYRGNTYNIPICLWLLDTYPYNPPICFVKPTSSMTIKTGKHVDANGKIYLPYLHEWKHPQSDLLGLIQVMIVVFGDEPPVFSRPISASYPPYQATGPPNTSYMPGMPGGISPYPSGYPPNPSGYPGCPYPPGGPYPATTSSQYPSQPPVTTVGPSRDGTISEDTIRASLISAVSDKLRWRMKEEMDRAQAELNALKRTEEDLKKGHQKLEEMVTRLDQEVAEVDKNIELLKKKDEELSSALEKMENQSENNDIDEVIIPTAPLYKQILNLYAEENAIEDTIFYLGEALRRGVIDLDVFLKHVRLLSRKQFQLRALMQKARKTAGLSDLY
#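 Fluorescence anisotropy tracks displacement of a FITC-tagged PTAP peptide (50 nM) from the Tsg101 binding domain (10 uM), following a 20 min room-temperature incubation at pH 7.5.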
# CBFb-RUNX1 inh: blocks binding between human CBF-beta and RUNX1; Potency, µM (top dose mostly 59.8 µM), inactives show at the highest dose activity, negative = inhibition, actives largely listed as inhibitors; 230,000 tested, under 10 active; AlphaScreen CBFb-His/RUNX1-biotin binding, biochemical; Q01196+Q13951; further: % of control where 0% means no effect
#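 AlphaScreen proximity signal reports loss of binding between His-tagged CBF-beta and biotin-labelled RUNX1, each at 30 nM. Proteins are pre-associated for 20 minutes, compounds added for 15 minutes, then beads for 90 minutes, all at ambient temperature.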
# Vif-A3G inh: inhibitors of Vif-APOBEC3G interaction; Q9HC16; HeLa A3G-eYFP + Vif (tagged APOBEC3G with the HIV-1 protein that degrades it), YFP fluorescence, overnight; Potency, µM (series often up to 46.1 µM), without a hit: at the top dose activity, negative = active, actives largely listed as inhibitors; 410,000 tested, 0.076% active; further: potency means the concentration at half of the fitted maximal effect; on the % scale 0 is the no-effect control and ±100 the full control effect; nearly all actives have a fitted effect of over 60% in size
#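 Read-out is eYFP fluorescence (Ex 488/Em 500-530) from Vif-expressing HeLa A3G-eYFP cells; more signal means A3G escaped Vif-mediated degradation. Cells plated overnight, compound pinned in, incubated overnight at 37 deg C.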
# Epigenetic derep: epigenetic control regulation, reporter derepression; 280,000 tested, 0.2% active; murine LDR cells, GFP reporter derepression, 30 h; Potency, µM (series often up to 53.9 µM), for inactives: top-dose GFP activation, actives largely listed as activators; further: potency means the concentration at half of the fitted maximal effect; % of control where 0% means no effect; nearly all actives have a fitted effect of over 60% in size
#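 GFP-positive cell count by laser-scanning cytometry (objects 20–120 um) after 30 h, 37 C compound exposure of murine LDR cells; reporter is CMV-GFP integrated at a silenced locus, inducible by HDAC or DNMT inhibitors.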
# MBNL1 CUG block: inhibitors of human MBNL1 binding to CUG repeat RNA; Potency, µM (titrated, usually from 57.5 µM), for inactives: top-dose activity change, negative = inhibition, hits mostly inhibitors; TR-FRET MBNL1-His/biotin-(CUG)12 binding, 665/545 ratio; 280,000 tested, 0.036% active; AID 2675; Q9NR56; active means well fitted inhibition curve with a large enough effect in the signal ratio, with a control signal flat, not every such curve was filed as active; inconclusive means small, poorly fitted or top-dose-only effect, or effect the other way, or a change in a side signal; inactive means no such curve, though single readings can be large or run the other way; the % refers to the signal ratio; further: potency means the concentration at half of the fitted maximal effect; on the % scale 0 is the no-effect control and ±100 the full control effect
# Target sequence (Q9NR56 whole entry, looked up): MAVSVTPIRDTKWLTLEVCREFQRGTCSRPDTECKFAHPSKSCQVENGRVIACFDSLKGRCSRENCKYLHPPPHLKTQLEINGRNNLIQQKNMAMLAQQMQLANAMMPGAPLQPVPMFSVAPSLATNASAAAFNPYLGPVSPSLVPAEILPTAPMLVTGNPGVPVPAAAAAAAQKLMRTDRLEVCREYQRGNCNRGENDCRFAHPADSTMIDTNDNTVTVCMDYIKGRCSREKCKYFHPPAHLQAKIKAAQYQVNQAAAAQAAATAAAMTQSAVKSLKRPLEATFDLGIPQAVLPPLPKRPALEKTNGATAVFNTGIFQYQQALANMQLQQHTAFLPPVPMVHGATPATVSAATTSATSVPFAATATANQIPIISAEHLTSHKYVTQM
#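 Ratiometric TR-FRET (665 over 545 nm, excitation 340 nm) tracks disruption of MBNL1-His/biotin-(CUG)12 complex after 60 min at room temperature, with compounds at 92 nM to 58 uM final.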
# An asterisk follows results filed as active; u = inconclusive; x = no result shown; [ ] = remark or other dose. Rows were chosen to be rich in hits. Some 0.37% of all compounds tested hit in one or more screens of this group. Unless noted, the call rests on the fitted dose curve; in most records, active means well fitted curve in the direction sought with a large enough effect; inconclusive means small, poorly fitted or top-dose-only effect, or another doubt; inactive means no such curve, though single readings can be large; an effect the other way counts as inactive or inconclusive.
SMILES,Vif-APOBEC3F blk,PTAP TSG101 blk,CBFb-RUNX1 inh,Vif-A3G inh,Epigenetic derep,MBNL1 CUG block
FC(F)(F)c1ccccc1NC(=S)NN=C1CCCCCC1,6.31µM*,-2.1%,-3.4%,u,-4.2%,3.6%
CCN(CC)c1ccc2cc(-c3nnc(-c4ccncc4)o3)c(=O)oc2c1,-417.7%,u,8.7%,1.6%,0.562µM*,u
CCCSc1nnc(N2C(=O)C(O)=C(C(=O)c3ccco3)C2c2ccccc2F)s1 (stereo not given),3.16µM*,-3.5%,x,u,x,47.9%
CCN1/C(=C/c2ccc3cc(C)ccc3[n+]2CC)Sc2cc(C)ccc21,u,14.0%,-24.4%,4.3%,2.82µM*,x
CN(C)c1c(Cl)cc(/C=C2\C=Cc3ccccc32)cc1Cl,x,x,x,0.9%,x,x
Nc1ccc2nc3c(=O)n(CCc4ccccc4)c(=O)[nH]c3nc2c1,u,u,-11.5%,u,6.2%,u
CCN1/C(=C/c2ccc3ccccc3[n+]2CC)C=Cc2ccccc21,12.6µM*,u,u,u,u,u
COc1cc(/C=C2\CC/C(=C\c3cc(OC)c(OC)c(OC)c3)C2=O)cc(OC)c1OC,-27.1%,-1.6%,-1.8%,-5.4%,u,x
N#C/C(=C\c1ccc(N2CCOCC2)o1)C(=O)Nc1ccc(O)cc1,u,u,-14.1%,u,u,u
COc1ccc(-c2nc3c(=O)n(C)c(=O)nc-3n(C)n2)cc1,x,x,x,-11.0%,x,x
Cc1cccc(C)c1NC(=O)CCCCCC1NC(=O)NC1C (stereo not given),-0.7%,-0.6%,u,1.3%,1.4%,0.708µM*
Cc1[nH]c(=O)[nH]c1C(=O)CCCCC(=O)OCC(=O)Nc1ccccn1,3.2%,-1.4%,x,-0.8%,-1.1%,0.0447µM*
COc1ccc(/C=C/C(=O)CC(=O)/C=C/c2cccc(O)c2OC)cc1O,x,x,u,x,12.6µM*,x
CCOC(=O)N1CCC(=NNc2nc3ccccc3s2)CC1,-4.3%,0.8%,-4.9%,0.2%,-0.7%,-0.6%
Cc1ccc2nc(/C(C#N)=C/c3ccc(-c4cccc([N+](=O)[O-])c4)o3)[nH]c2c1,10µM*,5.4%,2.8%,-23.2%,-1.6%,u
O=S1(=O)CCOCCCN1Cc1ccc(F)cc1,x,x,x,2.5%,x,x
Cc1cc(C)cc(Oc2nc3c(C)cccn3c(=O)c2/C=C(\C#N)c2nc3ccccc3[nH]2)c1,u,x,x,-5.8%,7.08µM*,x
CCCN(CCC)S(=O)(=O)c1ccc(C(=O)OCCN2C(=O)c3cccc4c(N5CCOCC5)ccc(c34)C2=O)cc1,-16.8%,u,1.5%,-6.9%,25.1µM*,21.2%[11.5 µM]
CCOC(=O)N1CCN(/C=C(\C#N)c2nc3ccccc3s2)CC1,25.1µM*,u,-8.0%,22.4µM*,7.9%,4.9%
ClCc1nc2ccccc2n1Cc1ccccc1,5.62µM*,u,x,u,x,-7.0%
CN(C)S(=O)(=O)c1ccc2c(c1)C(=O)c1cc(S(=O)(=O)N(C)C)ccc1CC2,4.5%,0.4%,x,1.3%,x,x
O=C1/C(=C\c2ccc(O)cc2)SC(=S)N1Cc1ccccc1,11.2µM*,12.1%,x,-17.8%,x,4.6%
Oc1cccc(Nc2nc(O)c(/C=C3\C=Nc4ccccc43)s2)c1,11.2µM*,93.3%,-14.4%,4.47µM*,1.5%,6.7%
Cn1c(SCCOc2ccccc2)nnc1-c1ccc(NC(=O)CCc2ccccc2)cc1,x,x,x,1.9%,x,x
Cc1ccc(-c2nc3cc(Cl)ccc3o2)cc1NC(=O)COc1ccccc1C,x,x,x,-4.7%,x,x
SMILES,Vif-APOBEC3F blk,PTAP TSG101 blk,CBFb-RUNX1 inh,Vif-A3G inh,Epigenetic derep,MBNL1 CUG block
Oc1ccccc1-c1nc(NCc2ccccc2)c2ccccc2n1,22.4µM*,-8.5%,x,-6.9%,x,12.6%
CCN(CC)c1ccc2cc(-c3nc(-c4cccs4)no3)c(=O)oc2c1,-923.8%,x,x,u,7.08µM*,x
c1ccc2c(CCc3c[nH]c4ccccc34)ccnc2c1,x,x,x,11.2µM*,x,x
N/C(=N\NC(=O)c1cccs1)c1cc2ccccc2oc1=O,1.8%,-2.2%,-28.7%,0.9%,1.1%,u
Cc1cccn2c(=O)c(/C=C(\C#N)c3nc4ccccc4s3)c(Oc3ccc(Br)cc3)nc12,7.2%,x,x,4.0%,0.0%,x
CS(=O)(=O)N1N=C(c2ccccc2)CC1c1ccc2c(c1)OCO2 (stereo not given),u,u,-17.0%,10µM*,-3.2%,-14.4%
Cc1ccc2c(c1)S/C(=C/c1ccc[n+](C)c1)N2CCO,u,-0.4%,-1.3%,u,3.2%,u
CCCc1nnc(N2C(=O)c3oc4ccc(F)cc4c(=O)c3C2c2ccc(C(=O)OC)cc2)s1 (stereo not given),-3.6%,x,x,-7.2%,0.0%,x
CCOC(=O)/C=c1\s/c(=C\c2c(OC)ccc3ccccc23)c(=O)n1CC(=O)NCC1CCCO1 (stereo not given),25.1µM*,0.3%,-16.8%,10µM*,u,u
CCN(CC)c1ccc(NC2CC(=O)N(CCc3ccc(OC)cc3)C2=O)cc1 (stereo not given),u,3.8%,x,-6.9%,3.55µM*,15.8%
Cc1ccnc2c(N)cccc12,x,x,x,-0.7%,x,x
CCCCCCc1cc2cc(C(=O)OCC)c(=O)oc2cc1O,8.4%,-7.3%,11.4%,0.4%,-0.3%,x
CCN1CCc2c(sc(NC(=O)c3ccc(S(=O)(=O)N(CC)c4ccccc4)cc3)c2C(N)=O)C1,u,u,x,u,x,3.4%
CCOC(=O)Cn1c(=O)c(-c2cc(Br)ccc2N)nc2ccccc21,11.2µM*,u,1.9%,-23.1%,u,8.0%
O=C(CN1C(=O)CSc2ccc(S(=O)(=O)N3CCCC3)cc21)NCc1ccccc1Cl,11.1%,x,x,3.7%,-1.5%,x
COc1ccccc1NC(C)C(=O)c1c[nH]c2ccccc12 (stereo not given),x,x,x,-1.5%,x,x
O=C(/C(=C/c1ccc(Cl)cc1)c1nc2ccccc2[nH]1)c1cccs1,4.0%,0.0%,-19.3%,u,-0.9%,1.2%
CCc1ccc(C(=O)c2cn(CC(=O)Nc3ccc(OC)c(Cl)c3)c3nc(C)ccc3c2=O)cc1,4.0%,x,x,3.1%,15.8µM*,x
O=C(NC1(O)C(=O)c2ccccc2C1=O)c1c(Cl)cccc1Cl,-21.1%,-9.4%,1.2%,-1.4%,-0.9%,u
Cc1ccc(/C=c2\sc3n(c2=O)CN(c2ccc(Br)cc2)CN=3)o1,-0.1%,0.0%,8.0%,-4.2%,-0.1%,u
Cc1ccc2nc(SCC(=O)Nc3ccc4sc(C)nc4c3)c(C#N)cc2c1,11.2µM*,-2.6%,12.8%,-4.1%,5.62µM*,24.7%
CCN1/C(=C/C=C/c2oc3ccc4ccccc4c3[n+]2CC)Oc2ccc3ccccc3c21,-342.6%,u,u,-101.3%,0.126µM*,9.5%
